# Results: PubChem BioAssay (NCI)
# Values joined by “and” are separate entries in the source; they are usually repeats but may differ in a detail not shown here. Equal entries are not always repeated. The panel holds about 79,000 compounds, 15% with a hit somewhere; the sample as a whole holds those more often. Some compounds were tested as several samples or in several runs, with calls that do not always agree. Active and inactive are the calls of the source. Cut-off read from the data, not from the text of the source: active = growth inhibition above about 70%; inactive = the rest.
# Columns and labels:
# [1] = NCI Yeast Anticancer Drug Screen. Data for the rad50 strain (AID 155);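 note: 0% = growth of vehicle-only cultures of the same strain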; details: S. cerevisiae rad50 strain growth inhibition, stronger effect = higher value
# How it was run: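 Growth of the mutant yeast was measured after compound exposure and referenced to vehicle-treated cultures.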
# [2] = NCI Yeast Anticancer Drug Screen. Data for the mec2-1 strain (AID 157); details: S. cerevisiae mec2-1 strain, stronger effect = higher value
# How it was run: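 Readout is yeast growth inhibition, normalised to vehicle-treated controls, in the mec2-1 strain exposed to compound.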
# [3] = NCI Yeast Anticancer Drug Screen. Data for the sgs1 mgt1 strain (AID 161);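 note: 0% = growth of cultures given vehicle only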; details: S. cerevisiae sgs1 mgt1 strain, stronger effect = higher value
# How it was run: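 This yeast growth screen uses a strain with defined DNA-repair lesions; compound-treated growth is compared with vehicle-treated growth.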
# [4] = NCI Yeast Anticancer Drug Screen. Data for the cln2 rad14 strain (AID 165);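 note: 0% = growth equal to vehicle treated cultures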; details: S. cerevisiae cln2 rad14 strain, stronger effect = higher value
# How it was run: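 Relative to vehicle controls, growth inhibition of compound-treated cln2 rad14 yeast was recorded.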
# [5] = NCI Yeast Anticancer Drug Screen. Data for the bub3 strain (AID 167); details: S. cerevisiae bub3 mutant strain, stronger effect = higher value
# How it was run: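 Whole-cell yeast assay. The mutant strain was incubated with compounds, and growth inhibition was determined by comparison with vehicle-treated cells.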
# [6] = NCI Yeast Anticancer Drug Screen. Data for the mlh1 rad18 strain (AID 175); details: S. cerevisiae mlh1 rad18 strain growth inhibition, stronger effect = higher value
# How it was run: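 Test agents were incubated with a yeast strain of defined genotype (DNA damage repair defect). Inhibition of growth was derived by comparison with vehicle-exposed cultures.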
# [7] = at 5.0 µM (retest, dose inferred, filed as 0.5)
# [8] = at 50.0 µM (retest, dose inferred, filed as 5.0)
Compound,"growth inhibition [1, 7]","growth inhibition [1, 8]",growth inhibition ([1]; at 50.0 µM),"growth inhibition [2, 7]","growth inhibition [2, 8]",growth inhibition ([2]; at 50.0 µM),"growth inhibition [3, 7]","growth inhibition [3, 8]",growth inhibition ([3]; at 50.0 µM),"growth inhibition [4, 7]","growth inhibition [4, 8]",growth inhibition ([4]; at 50.0 µM),"growth inhibition [5, 7]","growth inhibition [5, 8]",growth inhibition ([5]; at 50.0 µM),"growth inhibition [6, 7]","growth inhibition [6, 8]",growth inhibition ([6]; at 50.0 µM)
CC(C)(C)OC(=O)NCCc1cccc2c1oc1c(CCC(=O)O)cccc12,-14% (inactive),76% (active),89.6% (active),-1% (inactive),95% (active),78.4% (active),3% (inactive),53% (inactive),68.7% (inactive),-16% (inactive),99% (active),87% (active),-20% (inactive),88% (active),79.6% (active),-7% (inactive),96% (active),83.5% (active)
COC(=O)[C@@H](NS(=O)(=O)CC12CCC(CC1)C2(C)C)C(C)(C)C,2% (inactive),50% (inactive),14.2% (inactive),1% (inactive),51% (inactive),26.1% (inactive),16% (inactive),70% (active),25.7% (inactive),6% (inactive),48% (inactive),21.4% (inactive),0% (inactive),54% (inactive),10.9% (inactive),0% (inactive),83% (active),58.6% (inactive)
Clc1ccc(/C=C/c2ccccn2)c(Cl)c1,3% (inactive),43% (inactive),-14.9% (inactive) and 12.1% (inactive),-3% (inactive),12% (inactive),6.2% (inactive) and 3.7% (inactive),-2% (inactive),5% (inactive),-23.1% (inactive) and 58% (inactive),-6% (inactive),-4% (inactive),-0.55% (inactive) and 20.8% (inactive),51% (inactive),10% (inactive),-9.75% (inactive) and 4% (inactive),1% (inactive),11% (inactive),-47.5% (inactive) and 31% (inactive)
NC(CC(=O)O)C(=O)O (configuration not stated),-2% (inactive),2% (inactive),-21.4% (inactive) and 99.3% (active) and 3.3% (inactive),-10% (inactive),-3% (inactive),-7.85% (inactive) and 99.6% (active) and 9.7% (inactive),-3% (inactive),0% (inactive),-30.9% (inactive) and 98% (active) and -5.9% (inactive),4% (inactive),-7% (inactive),-7.75% (inactive) and 99.3% (active) and 16.6% (inactive),5% (inactive),0% (inactive),-10.1% (inactive) and 99.6% (active) and -3.75% (inactive),-3% (inactive),4% (inactive),-14.1% (inactive) and 99.5% (active) and 21.2% (inactive)
